Laboratory results reported in PubChem BioAssay (NCI).
“And” between values parts separate entries of the source, which are not always exact repeats. Equal entries are not always repeated. This is part of a sample that, as a whole, favours compounds with a hit. Of some 83,000 tested, about 20% had one in any assay.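 Cells were grown in 96-well plates and exposed to the test compound at a single concentration for 48 hours; results are reported as percent growth, with values below 10 considered active.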 A number with no mark means an inactive call. The source made the active and inactive calls.

What follows are molecules tested on MDA-MB-468 breast (assay: NCI-60 one-dose screen, 48 h (100 = growth as untreated, 0 = no growth, -100 = all killed)). Conditions: 10 µM unless noted.

Row | SMILES | growth
1 | CC(C)(C)c1[nH]nc2c1C(c1cc3ccccc3[nH]c1=O)Nc1cc(C(=O)OCc3ccccc3)ccc1N2 (centres undefined) | 43.7%
2 | COc1cc(-c2nc(-c3nc4ccccc4[nH]3)cc3c2[nH]c2ccccc23)cc(OC)c1OC | 42.1%
3 | COc1cccc2c(=O)c3c(sc12)c(NCCN(C)C)nc1ccccc13 | 12.7%
4 | N#CCCN(CCO)c1ccccc1 | 97.3%
5 | C=CC(=O)Nc1cccc(C)c1Nc1cc(-c2cccnc2Cc2c(C)c(OC)cc(OC)c2C)ncn1 | 19.5%
6 | O=C1C=C(Nc2ccccc2)c2ncccc2C1=O | -61.3% (active)
7 | CCn1c(Cc2ccccc2Nc2c(Cl)cccc2Cl)nnc1SCC(=O)NN1C(=O)/C(=C/c2cccc(OC)c2OC)SC1=S | 99.5%
8 | O=C(Nc1ccc(Oc2ccc(Nc3nc4ccccc4s3)cc2)cc1)Nc1ccc(Cl)c(C(F)(F)F)c1 | 4.56% (active)
9 | Cn1cc(-c2nnc(N)nc2-c2c[nH]c3ccc(Br)cc23)c2cc(Br)ccc21 | 105%
10 | CCN(CC)c1ccc2c(c1)Oc1nc(N)c(C#N)c(N)c1C2Sc1ccc(F)cc1 (centres undefined) | -70.1% (active)
11 | CCCCC(N)(C(=O)O)C1CCCC1 (centres undefined) | 107%
12 | c1ccc2c(-c3nc(N4CCOCC4)c4c5c(sc4n3)CCCCCC5)cccc2c1 | 95.1%
13 | S=c1[nH]nc2sc3ccccc3n12 | 122%
14 | N#Cc1c(-c2ccc(Br)cc2)nc2c(N=Nc3ccc(S(N)(=O)=O)cc3)c(N)nn2c1N | 23.6%
15 | NC(=O)NN=C(C1CC1)C1CC1 | 119%
16 | COc1ccc2c(O)cc3c(c2c1)[C@H](CCl)CN3C(=O)c1cc2cc(NC(=O)CCN3CCOCC3)ccc2[se]1 | -25.3% (active)
17 | Cc1cc(C)c(NC(=O)c2sc3nc4c(cc3c2N)CN(Cc2ccccc2)CC4)c(C)c1 | 14%
18 | CCN(CC)CCCNCc1cc(-c2ccccc2)nc2ccccc12 | 91.5%
19 | Cc1ccc(C)c(-c2csc(Nc3ccc(C)c(C)c3)n2)c1 | 14.5%
20 | O=C(Nc1ccc(F)cc1)c1ccccc1 | 98.3%

Row | SMILES | growth
21 | C=CC(=O)Nc1cccc(Nc2nc(Nc3ccc(N4CCN(C(C)=O)CC4)cc3OC)ncc2C(F)(F)F)c1 | -48.8% (active)
22 | Cc1ccccc1NC(=O)c1sc2nc3c(cc2c1N)CCCC3 | 11.8%
23 | CCC(C)NCC(=O)O (centres undefined) | 100%
24 | Cc1cc(-c2ccc(NS(=O)(=O)c3ccccc3)c(C)c2)ccc1NS(=O)(=O)c1ccccc1 | 80.4% and 101%
25 | Cn1c2c(c3ccc(-c4ccn[nH]4)cc3c1=O)C(=O)c1ccccc1-2 | 46.2%
26 | Cc1nn(-c2ccc(Br)cc2)c2nc(CCl)[nH]c(=O)c12 | 94%
27 | Cc1c2cnccc2c(C)c2c1oc1ccccc12 | 82.6%
28 | COc1ccc(/C=C2\CCCC3=C2N=C2SC(C)=NN2C3c2ccc(OC)c(OC)c2)cc1OC (centres undefined) | 12.1%
29 | COc1ccc(/C(C)=C(/c2ccc(OCCCN(C)C)cc2)c2ccc(OC(=O)Cc3ccccc3)cc2)cc1 | 87.2%
30 | CCN(CC)CCN(CCN(CC)CC)c1ccccc1 | 92%
31 | Nc1c(C(=O)Nc2cccc(C(F)(F)F)c2)sc2nc3c(cc12)CCCCC3 | -9.93% (active)
32 | COc1ccc2c(c1)nnn1c3ncccc3c(N=O)c21 | -87.8% (active)
33 | O=C1c2ccccc2C(=O)c2c1cccc2-n1nnc2ccccc21 | 109%
34 | Cc1cccc(-c2nc(C(C)C)sc2-c2ccnc(NCCCNS(=O)(=O)c3ccc(Cl)cc3)c2)c1 | 55.2%
35 | Cc1cc(C)nc(NS(=O)(=O)c2ccc(Nc3ccc4c5c(n(CCCN(C)C)c(=O)c4c3)-c3ccccc3C5=O)cc2)n1 | 111%
36 | CCCCNC(=O)Oc1ccc(/C(=C(/CC)Cc2ccccc2)c2ccc(OCCN3CCCCCC3)cc2)cc1 | 6.65% (active)
37 | O=c1[nH]c2ccccc2cc1-c1nc2ccc(Cl)cc2[nH]1 | 60.7%
38 | Cc1ccc2nc(N)nnc2c1 | 102%
39 | S=c1[nH]c2cc(Cl)ccc2s1 | 108%
